In PubChem BioAssay (NCI):
This is part of a sample that, as a whole, favours compounds with a hit. Of some 79,000 tested, about 15% had one in any assay. Activity calls are given as the source filed them. Rule as the data show it: active = growth inhibition above about 70%; inactive = the rest.

Columns and labels:
[1] = NCI Yeast Anticancer Drug Screen. Data for the wt1 strain (AID 149);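 also: 0% = growth of vehicle-treated wt1 cultures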; conditions: S. cerevisiae wt1 strain (SPY 50644) growth inhibition, stronger effect = higher value
In short: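 Using yeast strain wt1, compound-induced growth inhibition was determined against vehicle-treated cultures.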

[2] = NCI Yeast Anticancer Drug Screen. Data for the rad50EPP+ strain (AID 151);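 also: 0% = growth of vehicle-treated control cultures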; conditions: S. cerevisiae rad50 mutant strain, stronger effect = higher value
In short: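 Strain rad50EPP+; compound exposure; % growth inhibition vs vehicle.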

[3] = NCI Yeast Anticancer Drug Screen. Data for the mgt1 strain (AID 153); conditions: S. cerevisiae mgt1 mutant growth inhibition, stronger effect = higher value
In short: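 Read-out: yeast growth inhibition vs vehicle control. Strain mgt1, drawn from a panel altered in DNA damage repair or cell cycle control.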

[4] = NCI Yeast Anticancer Drug Screen. Data for the rad50 strain (AID 155);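 also: 0% = growth of vehicle-only cultures of the same strain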; conditions: S. cerevisiae rad50 strain growth inhibition, stronger effect = higher value
In short: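 Relative growth inhibition (compound vs vehicle) was measured in yeast with a defined repair-gene alteration.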

[5] = NCI Yeast Anticancer Drug Screen. Data for the mec2-1 strain (AID 157); conditions: S. cerevisiae mec2-1 strain, stronger effect = higher value
In short: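 Cells of the genetically defined mec2-1 yeast strain are incubated with test compound. Inhibition of growth is calculated against vehicle-treated controls.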

[6] = NCI Yeast Anticancer Drug Screen. Data for the rad14 strain (AID 159);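 also: 0% = growth of vehicle-treated control cultures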; conditions: S. cerevisiae rad14 strain growth inhibition, stronger effect = higher value
In short: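 Screen for anticancer potential: a yeast strain altered in DNA damage repair is grown with compound, and reduced growth is quantified against vehicle controls.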

[7] = NCI Yeast Anticancer Drug Screen. Data for the sgs1 mgt1 strain (AID 161);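 also: 0% = growth of cultures given vehicle only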; conditions: S. cerevisiae sgs1 mgt1 strain, stronger effect = higher value
In short: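 Mutant yeast exposed to compound; growth scored against vehicle-only wells.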

[8] = NCI Yeast Anticancer Drug Screen. Data for the CLN2oe strain (AID 163);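 also: 0% = growth of vehicle-only control cultures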; conditions: S. cerevisiae CLN2oe strain, stronger effect = higher value
In short: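 Strain altered in cell-cycle control, incubated with compound; growth compared to solvent-treated controls.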

[9] = NCI Yeast Anticancer Drug Screen. Data for the cln2 rad14 strain (AID 165);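 also: 0% = growth equal to vehicle treated cultures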; conditions: S. cerevisiae cln2 rad14 strain, stronger effect = higher value
In short: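 The screen exposed genetically defined yeast (cln2 rad14) to test compounds and scored growth inhibition relative to vehicle-treated controls.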

[10] = NCI Yeast Anticancer Drug Screen. Data for the bub3 strain (AID 167); conditions: S. cerevisiae bub3 mutant strain, stronger effect = higher value
In short: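 Screening used yeast with an engineered genetic alteration affecting cell cycle control. Compound-exposed cultures were compared with vehicle cultures, and reduced growth was taken as inhibition.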

[11] = NCI Yeast Anticancer Drug Screen. Data for the wt2 strain (AID 169);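 also: 0% = growth of vehicle-treated yeast cultures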; conditions: S. cerevisiae wt2 strain growth inhibition, stronger effect = higher value
In short: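 Steps: yeast strain treated with compound; growth recorded; inhibition calculated relative to cultures given vehicle alone.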

[12] = NCI Yeast Anticancer Drug Screen. Data for the mlh1 strain (AID 171);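 also: 0% = growth of vehicle-treated control cultures of the same strain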; conditions: S. cerevisiae mlh1 strain growth inhibition, stronger effect = higher value
In short: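 Yeast screen: mutant strain plus compound, growth scored against vehicle control wells.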

[13] = NCI Yeast Anticancer Drug Screen. Data for the sgs1 strain (AID 173);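 also: 0% = growth of vehicle-only control cultures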; conditions: S. cerevisiae sgs1 mutant, stronger effect = higher value
In short: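 Inhibition of yeast growth served as the measure. The mutant strain was treated with each compound, and growth was normalised to cultures receiving vehicle alone.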

[14] = NCI Yeast Anticancer Drug Screen. Data for the mlh1 rad18 strain (AID 175); conditions: S. cerevisiae mlh1 rad18 strain growth inhibition, stronger effect = higher value
In short: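 Compound-treated yeast growth, normalised to vehicle controls. Strain bears defined DNA repair mutations.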

[15] = NCI Yeast Anticancer Drug Screen. Data for the rad52 strain (AID 147);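 also: 0% = growth of vehicle-treated control cultures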; conditions: S. cerevisiae rad52 mutant growth inhibition, stronger effect = higher value
In short: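 Genetically altered yeast (DNA damage repair defect) treated with compound; inhibition calculated relative to vehicle.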

[16] = NCI Yeast Anticancer Drug Screen. Data for the rad18 strain (AID 177); conditions: S. cerevisiae rad18 mutant growth inhibition, stronger effect = higher value
In short: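 Inhibition values reflect reduced yeast growth compared with vehicle-treated controls, using a strain engineered with a DNA damage repair defect.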

[17] = at 5.0 µM (retest, dose inferred, filed as 0.5)
[18] = at 50.0 µM (retest, dose inferred, filed as 5.0)

Measured: growth inhibition

CN(C)CCNC(=O)c1cccc2nc3c4ccccc4c4ccccc4c3nc12
active: [1]; at 33.0 µM 97% | [1]; at 100.0 µM 95% | [2]; at 11.0 µM 90% | [2]; at 33.0 µM 96% | [2]; at 100.0 µM 93% | [3]; at 33.0 µM 99% | [3]; at 100.0 µM 95% | [4]; at 11.0 µM 98% | [4]; at 33.0 µM 98% | [4]; [18] 96% | [4]; at 50.0 µM 96.7% | [4]; at 100.0 µM 91% | [5]; at 33.0 µM 99% | [5]; [18] 96% | [5]; at 50.0 µM 95.8% | [5]; at 100.0 µM 94% | [6]; at 33.0 µM 98% | [6]; at 100.0 µM 95% | [7]; [18] 97% | [7]; at 50.0 µM 96.2% | [8]; at 33.0 µM 97% | [8]; at 100.0 µM 92% | [9]; [18] 95% | [9]; at 50.0 µM 95% | [10]; at 11.0 µM 93% | [10]; at 33.0 µM 97% | [10]; [18] 96% | [10]; at 50.0 µM 95.4% | [10]; at 100.0 µM 92% | [11]; at 33.0 µM 97% | [11]; at 100.0 µM 94% | [12]; at 33.0 µM 98% | [12]; at 100.0 µM 94% | [13]; at 11.0 µM 73% | [13]; at 33.0 µM 98% | [13]; at 100.0 µM 95% | [14]; [18] 97% | [14]; at 50.0 µM 95.2%
inactive: [1]; at 1.2 µM -1% | [1]; at 3.7 µM 2% | [1]; at 11.0 µM 28% | [2]; at 1.2 µM 6% | [2]; at 3.7 µM 25% | [3]; at 1.2 µM 1% | [3]; at 3.7 µM 1% | [3]; at 11.0 µM 43% | [4]; at 1.2 µM -9% | [4]; at 3.7 µM -24% | [4]; [17] 65% | [5]; at 1.2 µM 0% | [5]; at 3.7 µM 1% | [5]; [17] 8% | [5]; at 11.0 µM 35% | [6]; at 1.2 µM 3% | [6]; at 3.7 µM 8% | [6]; at 11.0 µM 67% | [7]; [17] 17% | [8]; at 1.2 µM 0% | [8]; at 3.7 µM -3% | [8]; at 11.0 µM 29% | [9]; [17] 18% | [10]; at 1.2 µM -1% | [10]; at 3.7 µM 2% | [10]; [17] 7% | [11]; at 1.2 µM 1% | [11]; at 3.7 µM 9% | [11]; at 11.0 µM 29% | [12]; at 1.2 µM 1% | [12]; at 3.7 µM 2% | [12]; at 11.0 µM 53% | [13]; at 1.2 µM 1% | [13]; at 3.7 µM 4% | [14]; [17] 40%

O=C(N/N=C/c1ccc2c(c1)CCC2)c1ccccc1[N+](=O)[O-]
inactive: [15]; at 1.2 µM -18% | [15]; at 3.7 µM -15% | [15]; at 11.0 µM -3% | [15]; at 33.0 µM -1% | [2]; at 1.2 µM 8% | [2]; at 3.7 µM 15% | [2]; at 11.0 µM 21% | [2]; at 33.0 µM 0% | [2]; at 100.0 µM 23% | [5]; at 1.2 µM 0% | [5]; at 3.7 µM -10% | [5]; at 11.0 µM -9% | [5]; at 33.0 µM 7% | [6]; at 1.2 µM -10% | [6]; at 3.7 µM -8% | [6]; at 11.0 µM 2% | [6]; at 33.0 µM 6% | [7]; [17] -13% | [7]; [18] 53% | [10]; at 1.2 µM 5% | [10]; at 3.7 µM 19% | [10]; [17] 34% | [10]; at 11.0 µM 23% | [10]; at 33.0 µM 33% | [10]; [18] 49% | [11]; at 1.2 µM 16% | [11]; at 3.7 µM 12% | [11]; at 11.0 µM 12% | [11]; at 33.0 µM 37% | [12]; at 1.2 µM -19% | [12]; at 3.7 µM -20% | [12]; at 11.0 µM -43% | [12]; at 33.0 µM 18% | [13]; at 1.2 µM 15% | [13]; at 3.7 µM 23% | [13]; at 11.0 µM 30% | [13]; at 33.0 µM 42% | [16]; at 1.2 µM 8% | [16]; at 3.7 µM 13% | [16]; at 11.0 µM 9% | [16]; at 33.0 µM 12%
active: [15]; at 100.0 µM 95% | [5]; [17] 70% | [5]; [18] 99% | [5]; at 50.0 µM 71.2% | [5]; at 100.0 µM 94% | [6]; at 100.0 µM 95% | [9]; [17] 71% | [9]; [18] 70% | [10]; at 100.0 µM 96% | [11]; at 100.0 µM 97% | [12]; at 100.0 µM 95% | [13]; at 100.0 µM 96% | [16]; at 100.0 µM 96%
